Over roughly 35,000 sequences, “fluorescence intensity (a.u.)” has its median near 10,000; the highest 2% begin near 52,000. The entries come from a sample that favours the highest values as a whole.
Target: T1, OsWOX13 (Oryza sativa, UniProt Q5QMM3 1-267)
T1 sequence: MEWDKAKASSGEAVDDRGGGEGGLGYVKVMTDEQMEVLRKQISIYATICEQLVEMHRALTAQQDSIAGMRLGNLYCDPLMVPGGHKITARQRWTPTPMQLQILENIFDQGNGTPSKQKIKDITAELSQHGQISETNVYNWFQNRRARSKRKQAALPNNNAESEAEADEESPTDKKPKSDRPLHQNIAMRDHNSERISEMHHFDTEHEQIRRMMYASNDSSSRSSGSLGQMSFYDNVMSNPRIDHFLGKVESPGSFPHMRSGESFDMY
Assay: protein-binding microarray (RPBM); PBS, 2% BSA, 51.3 ng/ul salmon testes DNA, 50 uM zinc acetate, 200 nM TF, 25 C, 1 h; high values mean tight binding
Details: protein: recombinant; tags: N-terminal polyhistidine and DsRed monomer fusion (pET32a); label: CyDye5-dUTP incorporated in the synthesized complementary strand; 3' TTTTT single-stranded linker to array surface; dsDNA, one strand shown
Outline: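 The binding signal is fluorescence intensity per feature, in arbitrary units, read on an Axon 4000B scanner. Polyhistidine- and DsRed-tagged transcription factors (N-terminal fusions) from E. coli BL21-CodonPlus were purified on Ni–NTA and applied at 200 nM for 1 h at 25 °C to a double-stranded, BSA-blocked custom Agilent array in buffer with 50 µM zinc acetate.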

Compared with “ACAAAACAAATTACAGATTCCGCCTGCAAATTATGAGACACGGAGTCACCTAGTGCAG”, “CCGTGCTCAACTACCCAATCACTCCAAATTAAGCTCGCATCGGAGTCACCTAGTGCAG” is lower in binding signal: 6510 fluorescence intensity (a.u.) for the first, 3750 fluorescence intensity (a.u.) for the second.

First: TATTAATTAATTAACCTTAATTAATAAACAGGCAAAAGAACGGAGTCACCTAGTGCAG
Second: TGCTAGATTAAATTTTAAAACTATATTGTTCCTTTCATATCGGAGTCACCTAGTGCAG
The binding signal of the first is higher: 40700 fluorescence intensity (a.u.) for the first, 12400 fluorescence intensity (a.u.) for the second.

Compared with “CCTGATTTCCTCCTTTCAGTGAAGTGTTAAACCCTAGCTACGGAGTCACCTAGTGCAG”, “AGTGGCTGCCGAATTAATTGGATCGCGTGCTGCGTGCGTGCGGAGTCACCTAGTGCAG” is lower in binding signal: 21500 fluorescence intensity (a.u.) for the first, 5740 fluorescence intensity (a.u.) for the second.

Compared with “CTATTAAATTGATTATATATGATTTGTAGTTTATAGTTGGCGGAGTCACCTAGTGCAG”, “ATTAATTGAGTTTTATTTTATTGTAAATTTGATTTAATAGCGGAGTCACCTAGTGCAG” is lower in binding signal: 65100 fluorescence intensity (a.u.) for the first, 37200 fluorescence intensity (a.u.) for the second.

Going from “TTAAATTGGATCTGATTGATTTGTTTAAGGAAACCACCGGCGGAGTCACCTAGTGCAG” to “AGGATTGTTTCTGATGATTTGGGCCCGGAAAGACATAAGGCGGAGTCACCTAGTGCAG”, the binding signal falls from 54600 fluorescence intensity (a.u.) to 7510 fluorescence intensity (a.u.).

First: TGTTAAATTATATCTAAGGAAACCGGTTTTGATTTCCTTCCGGAGTCACCTAGTGCAG
Second: TGATAAATTTGATGTTTATATGTTAAATTATAGTAGTTTGCGGAGTCACCTAGTGCAG
The binding signal of the first is lower: 11100 fluorescence intensity (a.u.) for the first, 17600 fluorescence intensity (a.u.) for the second.

Compared with “GAGTAATATTCAACATTTTGATTAGAGGTTAACCGGTGTACGGAGTCACCTAGTGCAG”, “ATTCATTAATCTGTACTAATTGATATTGCTAAGCAGCTGCCGGAGTCACCTAGTGCAG” is higher in binding signal: 5370 fluorescence intensity (a.u.) for the first, 34200 fluorescence intensity (a.u.) for the second.

Compared with “TTTGATAAAATCATAGATGTAGATTTTAATGTGATCTGAGCGGAGTCACCTAGTGCAG”, “TCACGATTAATTATATCATCATTTTGTATCCTTTGATTTCCGGAGTCACCTAGTGCAG” is higher in binding signal: 6270 fluorescence intensity (a.u.) for the first, 25200 fluorescence intensity (a.u.) for the second.

First: GTGGCATTTAGGTAATTAATTTAGTTTTATTTGTTACCTGCGGAGTCACCTAGTGCAG
Second: TCTAAATGATTGTTATTTTCTTTCCTATTGTAAAGTTCAACGGAGTCACCTAGTGCAG
The binding signal of the first is lower: 10200 fluorescence intensity (a.u.) for the first, 18900 fluorescence intensity (a.u.) for the second.

Compared with “ATTTTGTGGTAATCTATACAAATTACTATATCCCCAATTGCGGAGTCACCTAGTGCAG”, “GTAAATATTAATGAATTGCTTGTTTATGTTTAAATAAATGCGGAGTCACCTAGTGCAG” is higher in binding signal: 4670 fluorescence intensity (a.u.) for the first, 4960 fluorescence intensity (a.u.) for the second.

Compared with “CATTATTTCACTTGATTAAATTGCTTTAACTTTTATTTAGCGGAGTCACCTAGTGCAG”, “TGTATTTAATTAGTTTGACAGAAACAAATTTGCTCAGTTACGGAGTCACCTAGTGCAG” is higher in binding signal: 15900 fluorescence intensity (a.u.) for the first, 37100 fluorescence intensity (a.u.) for the second.

Compared with “TAATTAATAATTAATTAATTATGTGTTAATTGCTTGCTCCCGGAGTCACCTAGTGCAG”, “ATTTTGAAATTTTAATTTTAAAATTACATTTTGGGACAAACGGAGTCACCTAGTGCAG” is lower in binding signal: 65500 fluorescence intensity (a.u.) for the first, 8130 fluorescence intensity (a.u.) for the second.

Compared with “TATATTTATTATTTGCAGTTAATTATGTTACAAATAATAACGGAGTCACCTAGTGCAG”, “TGTGTGTGTTTTAATTAATTAACATTTATATAAATATGAACGGAGTCACCTAGTGCAG” is higher in binding signal: 4460 fluorescence intensity (a.u.) for the first, 14100 fluorescence intensity (a.u.) for the second.

Going from “AATACTTATTAATAATTAACATGTGTTAATTCATTGCTTCCGGAGTCACCTAGTGCAG” to “CTTAATTACAAATTTGAAATTAATTTGCTAGGTATGTTTACGGAGTCACCTAGTGCAG”, the binding signal rises from 13400 fluorescence intensity (a.u.) to 63900 fluorescence intensity (a.u.).

Going from “CTTTAATTAATTTAACTGCCATTATTATGTACTTTCAGAGCGGAGTCACCTAGTGCAG” to “ATTATTAATTTAATAGTATTGTAGTGATTCAGAGTACTAGCGGAGTCACCTAGTGCAG”, the binding signal falls from 63200 fluorescence intensity (a.u.) to 19200 fluorescence intensity (a.u.).

Going from “CAAATTTATAATAATTAAAATTTAATTAATTATGTGTTAACGGAGTCACCTAGTGCAG” to “ATTGATTATTATTTTAAAATAAAATGGCGTGTTAGGTTTTCGGAGTCACCTAGTGCAG”, the binding signal falls from 57700 fluorescence intensity (a.u.) to 47300 fluorescence intensity (a.u.).

Compared with “CACTGATTTTGATAGTTGAGGGACCCGTTGTATTTGATTTCGGAGTCACCTAGTGCAG”, “CCAAAATTTGATAGAATCTATTCCGAAGCGTCCAATGTTTCGGAGTCACCTAGTGCAG” is higher in binding signal: 21500 fluorescence intensity (a.u.) for the first, 33400 fluorescence intensity (a.u.) for the second.

Going from “CCGCTGTAGCTGATTGCCAGTGTCAGATCAAGCTGTGAATCGGAGTCACCTAGTGCAG” to “ATTAGGTGTTTCCAGTTAATTAAAGTCATGTAGTACGGATCGGAGTCACCTAGTGCAG”, the binding signal falls from 9800 fluorescence intensity (a.u.) to 3680 fluorescence intensity (a.u.).

First: AATCAGCTCTAAATTTAAATTGTGGCTGATAAATACGAGTCGGAGTCACCTAGTGCAG
Second: GCTAAATTCCTATCAAATTCAAGTTTAACACATTACTGCGCGGAGTCACCTAGTGCAG
The binding signal of the first is lower: 4450 fluorescence intensity (a.u.) for the first, 13100 fluorescence intensity (a.u.) for the second.

Compared with “ATGAAATCAAGGTTTTGCAAATTGAAATCCATGTTTTGGTCGGAGTCACCTAGTGCAG”, “ATTATTATAAATTATTTCCTCCGTTTCACAATGTAAGTCACGGAGTCACCTAGTGCAG” is lower in binding signal: 8140 fluorescence intensity (a.u.) for the first, 5530 fluorescence intensity (a.u.) for the second.

Compared with “TAAATTGCGCAAAATTTATTCACGTAGATTAAGAGTCCATCGGAGTCACCTAGTGCAG”, “GTTGATTTCACGACCTGCTCGCTGAGGAATGGAGGTCCAGCGGAGTCACCTAGTGCAG” is lower in binding signal: 10700 fluorescence intensity (a.u.) for the first, 3180 fluorescence intensity (a.u.) for the second.

With “ATCATAATTAAATATATTTTCATAATAAATTTGTCTTTAGCGGAGTCACCTAGTGCAG” the binding signal was 31000 fluorescence intensity (a.u.).

Source: publication PMC7819943, “Rice protein-binding microarrays: a tool to detect cis-acting elements near promoter regions in rice”
